Measurements as given in article PMC4552634, “A New Set of Chemical Starting Points with Plasmodium falciparum Transmission-Blocking Potential for Antimalarial Drug Discovery” (PLoS ONE, 2015).
About 3,200 (25%) of roughly 13,000 compounds showed an effect of 50% or more. Some of the results follow.

These compounds were tested on P. falciparum stage V gametocytes. Settings: 48 h, 5 µM; inhibitor.
Parameters: BacTiter-Glo ATP luminescence viability of purified stage V gametocytes in 384-well plates, per cent inhibition versus DMSO

Row | Structure (SMILES) | % Inhibition [%]
1 | Cc1cc(=O)c(-c2cccc(Oc3ccc(Cl)cc3)c2)c(C)[nH]1 [TCMDC-137415] | 52.21
2 | COc1ccc2nccc([C@@H](O)CN3CCC(NCc4nc5cc(F)c(F)cc5[nH]4)CC3)c2c1 [TCMDC-140665] | 66.97
3 | COc1cc(F)c2ncc(F)c([C@@H](O)CN3CCC(NCc4cc5c(cn4)OCCO5)CC3)c2c1 [TCMDC-135378] | -21.41
4 | c1ccc(-c2cccc(-c3ccccn3)n2)nc1 [TCMDC-123985] | -15.75
5 | Cc1cc(-c2cc(Cl)ccc2Cl)no1 [TCMDC-131691] | -15.9
6 | COC(=O)c1ccc(CC(C)NCC(O)c2cccc(C(F)(F)F)c2)cc1C (centres unmarked) [TCMDC-131470] | 8.047
7 | CCn1c(CN2CCC(C)CC2)nc2cc(NC(=O)c3cccs3)ccc21 [TCMDC-124730] | -26.92
8 | O=C(/C=C/c1ccc(Cl)c(Cl)c1)NCCCCCN1CCC(NC(=O)Nc2ccccc2F)CC1 [TCMDC-139386] | -2.666
9 | O=C1C(c2ccccc2)=C(Nc2ccc([N+](=O)[O-])cc2)c2ccccc21 [TCMDC-125490] | 10.18
10 | O=C(NC1CC1)c1cnc(N2CCCC(c3ccccc3)C2)c(Cl)c1 (stereo not drawn) [TCMDC-134608] | 7.948
11 | COc1ccc(CNc2nccc3ccc(-c4ccc5nccn5c4)cc23)cc1 [TCMDC-133417] | -35.58
12 | O=S(=O)(NCCN1CCCC1)c1cccc(-c2ccccc2CNC2Cc3ccccc3C2)c1 [TCMDC-132212] | 102.4
13 | CC(=O)Nc1cc(C(=O)Nc2cccc(-c3cccc(-c4nc5ccc(C(F)(F)F)cc5[nH]4)c3)c2)ccc1C [TCMDC-137039] | 68.75
14 | O=C(Nc1cc(F)c(F)c(-c2cccnc2)c1)N1CCc2cc(Cl)c(Cl)cc21 [TCMDC-139065] | 25.18
15 | COc1ccc(C(C(=O)NC2CCN(C[C@H](O)c3ccnc4ccc(OC)cc34)CC2)N2CCN(c3ccc(F)cc3)CC2)cc1 (some centres unmarked) [TCMDC-140993] | -29
16 | CCc1cc(N2CCN(c3ccccc3F)CC2)nc(SCc2ccc(C(=O)NC3CC3)o2)n1 [TCMDC-124808] | 29.7
17 | Cc1cccc(CNc2nc(C)cc(N[C@@H](CC(C)C)C(=O)NCCOc3ccccc3)n2)c1 [TCMDC-134892] | -42.27
